JMJD2A Tudor inh: qHTS Assay for Inhibitors of JMJD2A-Tudor Domain | AlphaScreen JMJD2A-Tudor / H3K4me3 peptide binding | Potency, µM (doses to about 114 µM), without a hit: at the highest dose activity change, negative = inhibition, hits mostly inhibitors | 390,000 compounds, 4.4% hits | AID 504339, 2011; also: potency is read from the fitted curve at half-maximal effect; % is scaled to controls: 0 for no effect and ±100 for the full control effect; nearly all actives have a fitted effect of over 50% in size
PI5P4Ka inh: qHTS for Inhibitors of phosphatidylinositol 5-phosphate 4-kinase (PI5P4K) | max response, % | PI5P4Kalpha enzyme, ADP-Glo luminescence, 60 min; active compounds read low | AID 652105, 2013 | Phosphatidylinositol 5-phosphate 4-kinase type-2 alpha (Homo sapiens), P48426 | 330,000 compounds, 1.2% hits; active = max response of -50% or lower; inconclusive = between -30% and -50%; inactive = -30% or higher; also: value at the top dose of about 77 µM; % is scaled to controls: 0 for no effect and ±100 for the full control effect
Target sequence (P48426 whole entry, looked up): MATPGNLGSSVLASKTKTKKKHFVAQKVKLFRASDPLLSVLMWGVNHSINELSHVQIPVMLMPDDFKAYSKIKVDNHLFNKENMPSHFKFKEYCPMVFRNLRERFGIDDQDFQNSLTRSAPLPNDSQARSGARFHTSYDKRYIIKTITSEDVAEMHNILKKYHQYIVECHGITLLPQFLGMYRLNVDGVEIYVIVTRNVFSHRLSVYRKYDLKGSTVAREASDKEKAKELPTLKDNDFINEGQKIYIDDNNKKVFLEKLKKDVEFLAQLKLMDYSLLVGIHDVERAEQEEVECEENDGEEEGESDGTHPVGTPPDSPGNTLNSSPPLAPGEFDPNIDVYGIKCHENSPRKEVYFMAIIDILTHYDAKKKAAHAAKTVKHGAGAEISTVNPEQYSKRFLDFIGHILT
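qHTS, 1536-well: enzyme/substrate mix, compound by pin tool, 5 microM ATP final; RT 60 min; ADP-Glo reagents 1 (45 min) then 2 (30 min); luminescence.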
HP1b binding inh: HTS for Inhibitors of HP1-beta Chromodomain Interactions with Methylated Histone Tails | Potency, µM (doses to about 114 µM), for the others: at the top dose activity change, negative = inhibition, hits mostly inhibitors | Chromobox protein homolog 1 (Homo sapiens), P83916 | AlphaScreen HP1-beta / biotin-H3K9me3 peptide binding | 390,000 compounds, 0.56% hits; also: potency is read from the fitted curve at half-maximal effect; nearly all actives have a fitted effect of over 70% in size
Target sequence (P83916 whole entry, looked up): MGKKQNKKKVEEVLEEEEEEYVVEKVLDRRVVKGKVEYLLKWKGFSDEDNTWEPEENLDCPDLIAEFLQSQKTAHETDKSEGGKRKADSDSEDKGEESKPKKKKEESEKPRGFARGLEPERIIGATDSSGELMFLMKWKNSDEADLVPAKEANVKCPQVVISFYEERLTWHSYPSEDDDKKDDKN
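Compound inhibition of the preformed complex between 50 nM HP1-beta and 50 nM biotinylated H3K9me3 peptide was read by AlphaScreen. Buffer was PBS pH 7.4 with 0.01% Tween-20. Incubations ran 30 min at room temperature, with 10 ug/mL donor/acceptor beads.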
G9a block: qHTS Assay for Inhibitors of Histone Lysine Methyltransferase G9a | Histone-lysine N-methyltransferase EHMT2 (Homo sapiens), Q96KQ7 | G9a H3K9 monomethylation, AlphaScreen, 2 h | Potency, µM (series often up to 102 µM), inactives show top-dose activity, negative = inhibition, most hits filed as inhibitors | 350,000 compounds, 8.8% hits | AID 504332, 2011; also: potency is read from the fitted curve at half-maximal effect; % is scaled to controls: 0 for no effect and ±100 for the full control effect; nearly all actives have a fitted effect of over 75% in size
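AlphaScreen detection with an anti-monomethyl H3K9 antibody quantified product after a 2 h room-temperature reaction containing 500 nM biotinylated H3K9 peptide, 20 µM SAM and 20 nM enzyme, which had been preincubated 15 min with compound.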
BAZ2B inh: qHTS Assay for Inhibitors of BAZ2B | AID 504333, 2011 | AlphaScreen BAZ2B-H3K14Ac peptide displacement | Potency, µM (titrated, usually from 114 µM), for the others: at the top dose activity change, negative = inhibition, usual class: inhibitors | 360,000 compounds, 4.4% hits | Bromodomain adjacent to zinc finger domain protein 2B (Homo sapiens), Q9UIF8; also: potency is read from the fitted curve at half-maximal effect; % is scaled to controls: 0 for no effect and ±100 for the full control effect; nearly all actives have a fitted effect of over 60% in size
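BAZ2B (50 nM) with biotin-H3(5-23)K14Ac peptide (50 nM) in PBS pH 7.4, 0.01% Tween-20, preformed 30 min, then compound 30 min at room temperature; top concentration 110uM. AlphaScreen streptavidin donor/nickel chelate acceptor beads (10 ug/mL final), 20 min dark, signal read.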
PLK1 PBD inh: qHTS for Inhibitors of PLK1-PDB (polo-like kinase 1 - polo-box domain): Primary Screen | Potency, µM, without a hit: max response, negative = inhibition, usual class: inhibitors | 360,000 compounds, 2.8% hits | Plk1 PBD binding of FITC phosphopeptide, fluorescence polarization | Serine/threonine-protein kinase PLK1 (Homo sapiens), P53350; also: potency is read from the fitted curve at half-maximal effect; series mostly up to about 57 µM; % is scaled to controls: 0 for no effect and ±100 for the full control effect; nearly all actives have a fitted effect of over 65% in size
Active calls of the source: *; ? = inconclusive; . = no result given; [ ] = dose if it differs, or a comment. The list is not random: actives were taken first. Their share in the collection is about 12%. Unless noted, calls follow the shape of the dose curve; as a rule, active = well fitted curve in the direction sought with a large enough effect; inconclusive = small, poorly fitted or top-dose-only effect, or another doubt; inactive = no such curve, though single readings can be large; an effect the other way counts as inactive or inconclusive.

SMILES	JMJD2A Tudor inh	PI5P4Ka inh	HP1b binding inh	G9a block	BAZ2B inh	PLK1 PBD inh
Cc1ccc(C)c(S(=O)(=O)Nc2ccc(O)c(Sc3ncn[nH]3)c2)c1	-18%[11.4 µM]	2	11%	45µM*	-7%	?
O=C(NC1CCCCC1)C1CCN(c2nccs2)CC1	79µM*	-6	-20%	-23%[59 µM]	6%	?
O=C(COC(=O)c1ccccc1)Nc1ncc([N+](=O)[O-])s1	20µM*	-74*	?	.	.	21µM*
CN1CCN(c2ncc3nc(-c4ccccc4)c(=O)n(CCC#N)c3n2)CC1	.	.	.	-1%[12.7 µM]	.	.
CCOc1ccc(C(=O)CSCCC(=O)O)cc1	-12%	-4	45%	32µM*	.	-14%
CCc1ccc(-n2c(=O)c3c4c(sc3n(CC(=O)NCCCOC)c2=O)CCCC4)cc1	0%	.	27%	4%[59 µM]	2%	.
CCOc1cc(/C=N/O)ccc1OCc1ccc(F)cc1	28µM*	-7	?	-5%[59 µM]	3%	24µM*
Cc1cccc(NC(=O)C2C3C=CC(O3)C2C(=O)O)c1C (centres undefined)	-32%	1	47%	35µM*	-5%	4%
C=C1CCN([C@@H](CC(C)C)C(=O)NCCC(C)C)S(=O)(=O)c2ccccc21	-6%	-11	63%	.	.	-14%
COC(=O)c1sc(N2C(=O)C(=O)/C(=C(/O)c3ccccc3)C2c2ccco2)nc1C (centres undefined)	-18%	-13	-3%	35µM*	-25%	-11%
Brc1ccc(Nc2nc(-c3cccnc3)cs2)cc1	-22%	-10	31%	32µM*	-15%	-9%
Cc1ccc(Cl)cc1NC(=O)CSc1nc(C)c(C)c(C)c1C#N	0%	.	30%	-4%[59 µM]	-3%	.
Cc1ccc(NC(=O)CN2CCN(C(=O)c3ccco3)CC2)cc1	-6%	0	40%	1%	2%	-5%
Cc1cn([C@H]2C[C@H](O)[C@@H](CNCC3=Cc4cc(O)ccc4OC3)O2)c(=O)[nH]c1=O	.	3	.	.	.	-5%
CCOc1cc(/C=C2/NC(=O)NC2=O)cc(Br)c1OCc1ccc(C(=O)O)cc1	?	?	?	45µM*	71µM*	?
COc1cccc(C(=O)Oc2ccc(/C=N/Nc3ccc(C(=O)O)cc3)cc2OC)c1	?	4	-6%	.	50µM*	?
COc1cc(C(=O)NCC(c2cccs2)N2CCc3ccccc32)cc(OC)c1OC (centres undefined)	?	1	-26%	-34%	8%	7%
COc1ccc(-c2cn(-c3ccc(C)c(Cl)c3)c(=S)[nH]2)cc1OC	-15%	-28	-4%	50µM*	-10%	27µM*
O=c1cnnc(Nc2ccc(Nc3ccccc3)cc2)[nH]1	?	-6	-8%	40µM*	-36%	-9%
CC(Oc1ccccc1)C(=O)Nc1nnc(S(=O)(=O)N(C)c2ccccc2)s1 (centres undefined)	-15%	-2	33%	19%	-15%	1%
COc1ccc2c(CN3CCN(c4ccccc4OC)CC3)cc(=O)oc2c1	.	-1	.	.	.	4%
COc1ccc([N+](=O)[O-])c(S(=O)(=O)c2ccc(Cl)cc2)n1	-28%	4	33%	18µM*	-29%	3µM*
Cc1ccc(NC(=O)c2cc(N3C(=O)C=CC3=O)ccc2N2CCOCC2)cc1Cl	20µM*	-76*	?	1.6µM*	50µM*	4.7µM*
CSc1ncc(OCc2ccccc2)c(=O)[nH]1	-7%	2	46%	.	0%	-12%
Cc1ccc(S(=O)(=O)N2[C@@H](c3ccccc3F)C(C(=O)O)=CC[C@H]2c2ccc(C(C)C)cc2)cc1	-13%	7	31%	14%[2.33 µM]	-29%	?
SMILES	JMJD2A Tudor inh	PI5P4Ka inh	HP1b binding inh	G9a block	BAZ2B inh	PLK1 PBD inh
Cc1ccc(S(=O)(=O)N2CCN(C(=O)c3ccc4nc[nH]c4c3)CC2)cc1	-14%	-14	18%	-19%	?	-3%
CCN1C(=O)[C@H]2[C@@H](c3ccc(C)cc3)N[C@]3(CCCN(Cc4ccc(OC)cc4)C3=O)[C@H]2C1=O	.	-6	.	.	.	-15%
CN(C)CCCn1c(=O)n(CCc2ccccc2)c(=O)c2c3c(sc21)CCCCC3	56µM*	-1	-14%	-79%	?	-10%
O=C1CC(c2ccco2)CC(O)=C1C=Nc1cc(Cl)ccc1O (centres undefined)	79µM*	-19	?	?	45µM*	-24%
COc1ccc(NS(=O)(=O)c2ccc3c(c2)OCCO3)cc1OC	-11%	3	17%	?	-3%	2%
CCCCCCCCCCC1=C(C)C(=O)C(OC)=C(OC)C1=O	.	.	.	5µM*	.	.
Cc1ccc(N2C(=O)N3[C@H](c4ccc(F)cc4)[C@@H]4C(=O)N(C5CCCCC5)C(=O)[C@@H]4[C@]3(C)C2=O)cc1	-18%	-65*	38%	.	-14%	-6%
O=C(CSc1nnnn1-c1ccc(F)cc1F)Nc1ccccc1F	-1%	6	44%	.	-3%	-3%
CCC(/C=C1\Oc2ccc(OC)cc2N1C)=C\c1sc2ccccc2[n+]1CCCS(=O)(=O)[O-]	-10%	1	39%	.	.	90%
Cc1c(C)n(CC(O)CNCCO)c2ccccc12 (centres undefined)	13µM*	5	?	8.9µM*	45µM*	4%
O=C(NCCS(=O)(=O)N1CCN(c2cccc(Cl)c2)CC1)c1ccc2c(c1)OCO2	-8%	2	17%	-1%	3%	1%
Cc1cc(C)cc(Cn2cc(CN3CC(N4CCCCC4)CS3(=O)=O)nn2)c1 (centres undefined)	.	-3	.	.	.	-1%
Nn1cnnc1N/N=C/c1cc(Br)cc(Br)c1O	89µM*	-12	36%	24%[2.33 µM]	32µM*	-8%
CCCCOc1ccc(Cl)cc1CSc1n[nH]c(C)n1	-8%	.	30%	21%[12.7 µM]	12%	-5%
Cc1cccc(-c2nc(SCC(=O)N(C)c3ccccc3)c3c(=O)n(C)c(=O)n(C)c3n2)c1	7%	.	25%[57 µM]	-24%[59 µM]	-37%	.
Cc1ccc(C)c(NC(=O)Cn2c(=O)n(CCCS(=O)(=O)C3CCCCC3)c(=O)c3ccccc32)c1	-11%	.	21%	21%[59 µM]	14%	.
O=C(OCC(=O)N1CCCC1)c1cnc(Cl)c(Cl)c1	-2%	-4	16%[57 µM]	.	.	-3%
CCC(C(=O)OCC(=O)NC1CCS(=O)(=O)C1)c1ccccc1 (centres undefined)	-1%	-3	37%	8%[2.33 µM]	7%	-3%
